Laboratory results taken from the supplement of paper PMC12645437, “Orthogonal IMiD-Degron Pairs Induce Selective Protein Degradation in Cells” (ACS Chemical Biology, 2025).
In all, about 8,300 sequences were measured (“log2 fold change of degron read counts, EGFP-low vs EGFP+ sorted cells (limma voom), compound-induced degradation”: median about -1.1, highest 2% from about 3.2 on). The sample as a whole holds a higher share of the highest values than the screen did.

Target: T1, CRBN, Q96SW2
T1 chain: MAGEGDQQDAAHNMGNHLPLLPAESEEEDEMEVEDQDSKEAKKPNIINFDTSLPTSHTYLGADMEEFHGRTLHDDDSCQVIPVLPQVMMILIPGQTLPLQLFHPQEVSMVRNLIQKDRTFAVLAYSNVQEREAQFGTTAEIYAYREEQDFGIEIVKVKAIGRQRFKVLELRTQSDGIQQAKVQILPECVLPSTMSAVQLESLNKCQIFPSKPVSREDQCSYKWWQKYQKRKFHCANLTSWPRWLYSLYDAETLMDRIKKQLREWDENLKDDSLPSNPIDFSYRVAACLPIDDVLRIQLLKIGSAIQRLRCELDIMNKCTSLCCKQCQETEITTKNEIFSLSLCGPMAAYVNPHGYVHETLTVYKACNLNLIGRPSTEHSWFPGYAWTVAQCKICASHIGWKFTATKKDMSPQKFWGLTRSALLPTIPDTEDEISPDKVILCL
Test: log2 fold change of degron read counts, EGFP-low vs EGFP+ sorted cells (limma voom), compound-induced degradation; higher = more compound-induced degradation of the degron-EGFP fusion; degrons are variants of IKZF1/3 zinc finger 2; compound dose not given here
Conditions: Jurkat, 18 h

[1] = compound: compound 19 (5-tert-butyl-thalidomide)
[2] = compound: compound 22 (5-morpholino-thalidomide)
[3] = compound: compound 33 (diphenyl IMiD analogue)
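Also: pooled lentiviral library of zinc finger degron-EGFP fusions in mCherry-positive Jurkat cells, FACS-sorted after compound exposure, with degron abundance counted by next-generation sequencing.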

Sequence: FICEICGAMFTQKGNLLRHIKL [46F_47I_49E_50I_52G_53A_54M_55F_67L_, Q9UKT9]
- log2 fold change of degron read counts [1]: -0.357
- log2 fold change of degron read counts [2]: 1.35
- log2 fold change of degron read counts [3]: 2.3
- log2 fold change of degron read counts (compound: thalidomide): 2.13

Sequence: FTCEICGAMFTQKGNLLRHIKL [46F_47T_49E_50I_52G_53A_54M_55F_67L_, Q9UKT9]
- log2 fold change of degron read counts [1]: 0.136
- log2 fold change of degron read counts [2]: 0.966
- log2 fold change of degron read counts [3]: 1.62
- log2 fold change of degron read counts (compound: thalidomide): 1.82

Sequence: FYCEICGAMFTQKGNLLRHIKL [46F_47Y_49E_50I_52G_53A_54M_55F_67L_, Q9UKT9]
- log2 fold change of degron read counts [1]: 3.62
- log2 fold change of degron read counts [2]: 3.42
- log2 fold change of degron read counts [3]: 2.55
- log2 fold change of degron read counts (compound: thalidomide): 0.91

Sequence: FACPQCGAAFTQKGNLLRHIKL [46F_47A_49P_50Q_52G_53A_54A_55F_67L_, Q9UKT9]
- log2 fold change of degron read counts [1]: 1.65
- log2 fold change of degron read counts [2]: -0.791
- log2 fold change of degron read counts [3]: 0.0272
- log2 fold change of degron read counts (compound: thalidomide): -1.04

Sequence: FLCEVCGAGFTQKGNLLRHIKL [46F_47L_49E_50V_52G_53A_54G_55F_67L_, Q9UKT9]
- log2 fold change of degron read counts [1]: 2.28
- log2 fold change of degron read counts [2]: -0.0355
- log2 fold change of degron read counts [3]: 1.42
- log2 fold change of degron read counts (compound: thalidomide): 1.08

Sequence: FACEVCGAGFTQKGNLLRHIKL [46F_47A_49E_50V_52G_53A_54G_55F_67L_, Q9UKT9]
- log2 fold change of degron read counts [1]: 3.4
- log2 fold change of degron read counts [2]: 1.13
- log2 fold change of degron read counts [3]: -0.271
- log2 fold change of degron read counts (compound: thalidomide): 0.383

Sequence: FYCEVCGAGFTQKGNLLRHIKL [46F_47Y_49E_50V_52G_53A_54G_55F_67L_, Q9UKT9]
- log2 fold change of degron read counts [1]: 3.31
- log2 fold change of degron read counts [2]: 3.22
- log2 fold change of degron read counts [3]: 2.6
- log2 fold change of degron read counts (compound: thalidomide): 0.445

Sequence: FICEVCGAGFTQKGNLLRHIKL [46F_47I_49E_50V_52G_53A_54G_55F_67L_, Q9UKT9]
- log2 fold change of degron read counts [1]: -0.137
- log2 fold change of degron read counts [2]: 2.66
- log2 fold change of degron read counts [3]: 2.12
- log2 fold change of degron read counts (compound: thalidomide): 2.56

Sequence: FGCEVCGAGFTQKGNLLRHIKL [46F_47G_49E_50V_52G_53A_54G_55F_67L_, Q9UKT9]
- log2 fold change of degron read counts [1]: 1.93
- log2 fold change of degron read counts [2]: -0.105
- log2 fold change of degron read counts [3]: 0.538
- log2 fold change of degron read counts (compound: thalidomide): -0.636

Sequence: FHCEVCGAGFTQKGNLLRHIKL [46F_47H_49E_50V_52G_53A_54G_55F_67L_, Q9UKT9]
- log2 fold change of degron read counts [1]: 3.18
- log2 fold change of degron read counts [2]: 1.07
- log2 fold change of degron read counts [3]: 2.01
- log2 fold change of degron read counts (compound: thalidomide): -0.276

Sequence: FDCEVCGAGFTQKGNLLRHIKL [46F_47D_49E_50V_52G_53A_54G_55F_67L_, Q9UKT9]
- log2 fold change of degron read counts [1]: 1.18
- log2 fold change of degron read counts [2]: -1.45
- log2 fold change of degron read counts [3]: -1.35
- log2 fold change of degron read counts (compound: thalidomide): -0.721

Sequence: FFCEVCGAGFTQKGNLLRHIKL [46F_47F_49E_50V_52G_53A_54G_55F_67L_, Q9UKT9]
- log2 fold change of degron read counts [1]: 3.65
- log2 fold change of degron read counts [2]: 2.72
- log2 fold change of degron read counts [3]: 1.51
- log2 fold change of degron read counts (compound: thalidomide): 0.512

Sequence: FCCEVCGAGFTQKGNLLRHIKL [46F_47C_49E_50V_52G_53A_54G_55F_67L_, Q9UKT9]
- log2 fold change of degron read counts [1]: 3.35
- log2 fold change of degron read counts [2]: 1.74
- log2 fold change of degron read counts [3]: 1.47
- log2 fold change of degron read counts (compound: thalidomide): 1.17

Sequence: FECEVCGAGFTQKGNLLRHIKL [46F_47E_49E_50V_52G_53A_54G_55F_67L_, Q9UKT9]
- log2 fold change of degron read counts [1]: 1.72
- log2 fold change of degron read counts [2]: -1.52
- log2 fold change of degron read counts [3]: 0.852
- log2 fold change of degron read counts (compound: thalidomide): 1.21

Sequence: FQCEVCGAGFTQKGNLLRHIKL [46F_47Q_49E_50V_52G_53A_54G_55F_67L_, Q9UKT9]
- log2 fold change of degron read counts [1]: 2.45
- log2 fold change of degron read counts [2]: 1.65
- log2 fold change of degron read counts [3]: 1.38
- log2 fold change of degron read counts (compound: thalidomide): 3.21

Sequence: FRCEVCGAGFTQKGNLLRHIKL [46F_47R_49E_50V_52G_53A_54G_55F_67L_, Q9UKT9]
- log2 fold change of degron read counts [1]: 2.66
- log2 fold change of degron read counts [2]: 2.02
- log2 fold change of degron read counts [3]: 2.33
- log2 fold change of degron read counts (compound: thalidomide): 1.57

Sequence: FGCPQCGALFTQKGNLLRHIKL [46F_47G_49P_50Q_52G_53A_54L_55F_67L_, Q9UKT9]
- log2 fold change of degron read counts [1]: 0.741
- log2 fold change of degron read counts [2]: -1.93
- log2 fold change of degron read counts [3]: 1.28
- log2 fold change of degron read counts (compound: thalidomide): -2.08

Sequence: FSCDICGAKFTQKGNLLRHIKL [46F_47S_49D_50I_52G_53A_54K_55F_67L_, Q9UKT9]
- log2 fold change of degron read counts [1]: 1.91
- log2 fold change of degron read counts [2]: 1.04
- log2 fold change of degron read counts [3]: -1.63
- log2 fold change of degron read counts (compound: thalidomide): 0.394
